# Measurements as given in PubChem BioAssay (Tox21).
# Results filed as inconclusive are left out. Unmarked numbers belong to inactive results. Activity calls are given as the source filed them. Calls come from the whole dose curve; as a rule, active = well fitted cell-killing curve with a large enough effect in the repeat runs; inconclusive = weak or mixed curves, or effect the other way; inactive = flat fitted curve, though single readings scatter.
# Assay: Human pregnane X receptor (PXR) small molecule agonists, qHTS cell viability counter screen (AID 1346977); note: nearly all actives have a fitted effect of over 50% in size
# Settings: PXR-Luc HepG2 viability, CellTiter-Fluor, 24 h; series mostly up to 92.4 µM; activity change, negative = cytotoxicity: at the top concentration
# Source text: U.S. Tox21 Program National Center for Advancing Translational Sciences [NCATS] NIH Chemical Genomics Center [NCGC] U.S. Environmental Protection Agency [EPA] National Institutes of Environmental Health Sciences [NIEHS] National Toxicology Program [NTP] U.S. Food and Drug Administration [FDA] Tox21 Assay Overview: The human pregnane X receptor (hPXR) regulates the expression of several drug metabolizing enzymes and induction of these proteins is a major mechanism for developing drug resistance in cancer. One such key enzyme catalyzing the drug metabolism is cytochrome P450 3A4 (CYP3A4). Changes in CYP3A4 expression affect drug metabolism, thereby reducing the therapeutic efficacy and altering toxicological response to a drug and which finally causes adverse drug interaction. To screen Tox21 libraries for compounds that activate hPXR-mediated CYP3A4 gene expression, PXR-Luc HepG2 cells were used. Also cytotoxicity of the compounds was tested in parallel by measuring the cell viability using CellTiter-Fluor assay system in the same wells.
# Tox21 Assay Protocol Summary: PXR-Luc HepG2 cells were dispensed at 2,000 per well in 5uL of assay medium containing 5% charcoal-stripped FBS into white solid bottom 1536-well plates (Corning Life Sciences, Corning, NY) using a Multidrop Combi (Thermo Scientific, Waltham, MA) dispenser. The assay plates were incubated at 37 C and 5% CO2 for 5hr, and then 23nL of compounds dissolved in DMSO and positive control were transferred using a Pintool station (Wako, San Diego, CA). The assay plates were incubated at 37C and 5% CO2 for 24hr. For cytotoxicity read, after 23hr incubation at 37C, 1uL CellTiter-Fluor reagent (Promega Corporation, Madison, WI) was added to each well of the assay plates using Flying Reagent Dispenser (FRD, Aurora Discovery, San Diego, CA). After 1hr incubation at 37C and 5% CO2, the fluorescence signal was quantified using a ViewLux plate reader (PerkinElmer, Shelton, CT).
# % is set by controls: 0 for no effect and ±100 for the full control effect; potency is the fitted concentration of half-maximal effect.
Compound,"activity change, negative = cytotoxicity",Potency
CC(C)(COC(=O)c1ccccc1)COC(=O)c1ccccc1,1.34%,
S=C([S-])NCCNC(=S)[S-].[Mn+2],-15.3%,
C=CCOC(=O)CCC1CCCCC1,5.88%,
Cc1ccc(C(=O)Oc2ccc(C(O)CNC(C)(C)C)cc2OC(=O)c2ccc(C)cc2)cc1 (stereo not given),-10.1% [at 42.5 µM],
C/C(=C(\CCOP(=O)(O)O)SC(=O)c1ccccc1)N(C=O)Cc1cnc(C)nc1N,10.5% [at 8.39 µM],
CCCCC(=O)OCC(=O)[C@H]1[C@H](C)C[C@H]2[C@@H]3C[C@H](F)C4=CC(=O)C=C[C@]4(C)[C@@]3(F)[C@@H](O)C[C@@]21C,10% [at 42.5 µM],
O=C(OCCc1ccccc1)c1ccccc1,-2.12%,
c1ccc(CNCCNCc2ccccc2)cc1,-12.2% [at 42.5 µM],
C=CC(=O)OCCOc1ccccc1,2.92%,
C1CCCNCCC1,1.23%,
CCOCC(O)COc1ccc(NC(=O)CC[S+](C)C)cc1 (stereo not given),19.5% [at 42.5 µM],
CC(C)(C)OCC1CO1 (stereo not given),-2.17%,
NC(N)=NCCC[C@H](N)C(=O)O,6.78% [at 8.39 µM],
CCCCCCCCCOS(=O)(=O)O,7.56%,
C=C(C)C(=O)OCCO,10.6%,
CO[C@@H]1[C@H](OC(=O)/C=C/C=C/C=C/C=C/C(=O)O)CC[C@]2(CO2)[C@H]1[C@@]1(C)O[C@@H]1CC=C(C)C,-6.62%,
COc1cc2nc(N3CCN(C(=O)C4COc5ccccc5O4)CC3)nc(N)c2cc1OC (stereo not given),,26.6 µM (active)
CC(C)CC(=O)C1C(=O)c2ccccc2C1=O,-5.78%,
CCCCCCCCCCO[C@@H]1O[C@H](CO)[C@@H](O)[C@H](O)[C@H]1O,-10.7%,
CC(C)(CO)[N+](=O)[O-],1.45%,

Compound,"activity change, negative = cytotoxicity",Potency
O=C(OCCCCCCOC(=O)c1ccccc1)c1ccccc1,-18.9%,
CC(=O)[O][Al][O]C(C)=O,0.817%,
C[Si](C)(CCCN)O[Si](C)(C)CCCN,1.52%,
CC[N+]1(CC)CCC(=C(c2ccccc2)c2ccccc2)C1C (stereo not given),1.75% [at 42.5 µM],
CC(C)(C)Cl,-0.242%,
C/C=C(/C(=C/C)c1ccc(OC(C)=O)cc1)c1ccc(OC(C)=O)cc1,3.57% [at 42.5 µM],
Cc1c(N)cccc1[N+](=O)[O-],1.73%,
COC(=O)c1ccc(I)cc1S(=O)(=O)NC(=O)Nc1nc(C)nc(OC)n1,4.59%,
CC(=O)NO,2.85% [at 42.5 µM],
CCN(CC)c1ccc2c(-c3ccccc3C(=O)O)c3ccc(=[N+](CC)CC)cc-3oc2c1,,4.86 µM (active)
C=C(C)C(=O)OCC,2.5%,
CCN(CC)c1ccc(C(=C2C=CC(=[N+](CC)CC)C=C2)c2cc(S(=O)(=O)O)ccc2S(=O)(=O)[O-])cc1,,15 µM (active)
O=C(O)CC(=O)C(=O)O,5.38%,
OCc1cc(C(O)CNCCCCCCOCCCCc2ccccc2)ccc1O (stereo not given),,21.1 µM (active)
COC(C)(C)CCO,2.15%,
CCC(C)O (stereo not given),6.89%,
CC(=O)OC[C@H]1O[C@@H](n2ncc(=O)[nH]c2=O)[C@H](OC(C)=O)[C@@H]1OC(C)=O,-6.15% [at 42.5 µM],
CC(=O)c1cccc([N+](=O)[O-])c1,2.03%,
CCCCCCCCCCCCCCOS(=O)(=O)O,-0.0279%,
O=C1CCC(=O)O1,7.23%,
